Outcome data for six compounds are collected here from PubChem BioAssay AID493200 (National Center for Advancing Translational Sciences (NCATS), 2011).

Molecules are shown by their SMILES. Records with an inconclusive call do not appear. The source made the active and inactive calls. The call rests on the fitted dose curve; in most records, active means well fitted activation curve with a large enough effect; inconclusive means small, poorly fitted or top-dose-only effect; inactive means no such curve, though single readings can be large or run the other way.

This assay can be described thus: qHTS Assay for Rab9 Promoter Activators: Initial hit validation from the primary screen. The conditions noted are these: Huh7 Rab9 promoter luciferase reporter, 24 h; series mostly up to 46.1 µM. The text has this: NIH Chemical Genomics Center [NCGC] NIH Molecular Libraries Probe Production centers Network [MLPCN] MLPCN Grant: MH089537-01 Assay Submitter (PI): Yiannis A. Ioannou NCGC Assay Overview: Niemann Pick Type C (NPC) is a rare neurodegenerative lipidosis that is characterized by lipid storage in the endosomal/lysosomal system. Treatment modalities for this devastating disease are currently non-existent due to the severe obstacles associated with accessing the central nervous system with proteins or genes (Ioannou, 2000). We have developed a new paradigm, termed "Orphan Receptor Bypass Therapy" (ORByT), to address these disorders. This paradigm posits the existence of endogenous "suppressor" proteins whose expression can dramatically improve LSD pathogenesis. The goal is the identification/discovery of small chemical compounds that can modulate the expression of these proteins and provide a new treatment modality for these devastating disorders. One such protein whose overexpression reverses aspects of the NPC phenotype is Rab9. We have developed and optimized a cell based luciferase reporter assay in 1536 well format for the identification of up-regulators of the Rab9 promoter. This assay presents data on the validation of hits from the primary screen.
The Rab9 promoter is cloned in front of the luciferase reporter gene, therefore […] promoter activation results in luciferase expression. Frozen stock of the Rab9 promoter transfected Huh7 cells were obtained from the laboratory of Dr. Yiannis Ioannou (The Mount Sinai School of Medicine, New York, NY). Cells were propagated and maintained at NCGC in medium containing RPMI-1640 supplemented with 10% FBS, 2mM L-glutamine, and 50ug/ml penicillin/streptomycin. Cells were harvested in and plated for assays in OP-MEM I reduced-serum medium supplemented with 10% FBS. The Amplite luciferase reporter gene assay kit was purchased from ABD Bioquest and prepared/stored according to manufacturers recommendations. qHTS Assay Setup: 1.Dispensed 5ul of Huh7 cells stably expressing Rab9-luciferase at a density of 1500 cells per well 1536-well plates. 2.Incubate cells at 37C, 5% CO2, and 95% humidity for 2 hours. 3.Transferred 23nl per well of compound in DMSO solution. 4.Incubated at 37C, 5% CO2, and 95% humidity for 24 hours. 5.Dispensed 3ul per well of Amplite reagent(ABD Bioquest) per well. 6.Incubate at ambient for 10 minutes. 7.Read using the luminescence protocol on the ViewLux plate reader (Perkin Elmer).
On the technique in general: qHTS replaces the single test concentration by a dilution series.
On to `COc1cccc(CCNCc2ccc(SC)cc2)c1`, for which the call was inactive.

Turning to `COc1ccc(C(CC(=O)N2CCC3(CC2)OCCO3)NS(=O)(=O)c2ccc(F)cc2)cc1` (stereo unspecified), the compound was called inactive.

Turning to `Cc1cccn2c(NCC3CCCO3)c(C(C)C)nc12` (stereo unspecified), the outcome was inactive.

On to `O=C1c2ccccc2C(=O)N1Cc1nc2ccccc2c(=O)n1-c1cccnc1`, for which the result was inactive.

For `CN1CCc2cc3c(c4c2C1Cc1ccccc1-4)OCO3` (stereo unspecified), the call was inactive.

In the case of `CCC(=NCc1cccnc1)c1c(O)n(-c2ccccc2)c(=O)[nH]c1=O`, the compound was classed as inactive.
